Test results as given in article PMC5540273 (PLoS ONE, 2017).

Legend:
Conditions in all cases: concentration: 1 μM, replicates: in singlicate; n = 1
TSSK1B = test system: TSSK1B
TSSK3 = test system: TSSK3
TTK = test system: TTK
TXK = test system: TXK
[1] = test system: TYK2(JH1domain-catalytic)
[2] = test system: TYK2(JH2domain-pseudokinase)
TYRO3 = test system: TYRO3
ULK1 = test system: ULK1
ULK2 = test system: ULK2
ULK3 = test system: ULK3
VEGFR2 = test system: T1, VEGFR2
T1 construct: gene KDR

VPS34 = test system: T2, VPS34
T2 construct: gene PIK3C3

VRK2 = test system: VRK2
WEE1 = test system: WEE1
WEE2 = test system: WEE2
WNK1 = test system: WNK1
WNK2 = test system: WNK2
WNK3 = test system: WNK3
WNK4 = test system: WNK4
YANK1 = test system: T3, YANK1
T3 construct: gene STK32A
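Also: KINOMEscan kinase panel screen.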

| SMILES | %Inh (TSSK1B) | %Inh (TSSK3) | %Inh (TTK) | %Inh (TXK) | %Inh [1] | %Inh [2] | %Inh (TYRO3) | %Inh (ULK1) | %Inh (ULK2) | %Inh (ULK3) | %Inh (VEGFR2) | %Inh (VPS34) | %Inh (VRK2) | %Inh (WEE1) | %Inh (WEE2) | %Inh (WNK1) | %Inh (WNK2) | %Inh (WNK3) | %Inh (WNK4) | %Inh (YANK1) |
| --- | --- | --- | --- | --- | --- | --- | --- | --- | --- | --- | --- | --- | --- | --- | --- | --- | --- | --- | --- | --- |
| O=C(Nc1n[nH]c2nc(-c3ccco3)c(Br)cc12)C1CCN(Cc2ccccc2)C1.O=C(O)[C@H](O)[C@@H](O)C(=O)O (stereo not shown) [SB-742034] | 0% | 0% | 4% | 0% | 5% | 0% | 0% | 5% | 19% | 6% | 7% | 0% | 0% | 0% | 8% | 0% | 0% | 0% | 2% | 0% |
| COc1ccc(Nc2nccc(NCCNC(=O)Nc3cc(C)ccc3C)n2)cc1 [GSK1379899] | 0% | 7% | 0% | 15% | 17% | 0% | 0% | 28% | 0% | 0% | 2% | 4% | 0% | 0% | 0% | 0% | 10% | 0% | 0% | 0% |
| FC(F)(F)c1ccccc1-c1cc(-c2c[nH]nc2-c2ccccn2)ccn1 [GW679396] | 1% | 4% | 0% | 0% | 0% | 0% | 13% | 0% | 0% | 0% | 1% | 0% | 0% | 4% | 5% | 0% | 0% | 13% | 11% | 3% |
| COc1ccc(CSc2nnc(-c3ccc4c(c3)CCO4)o2)cc1 | 0% | 0% | 0% | 0% | 0% | 0% | 0% | 0% | 0% | 0% | 0% | 15% | 0% | 0% | 14% | 0% | 0% | 0% | 0% | 0% |
| CNc1nc(-c2ccc3c(N)n[nH]c3c2)cc(N2C[C@@H](C(=O)NC3CCCCC3)OC[C@H]2C)n1 [GSK2375584] | 0% | 23% | 7% | 0% | 0% | 12% | 0% | 0% | 0% | 0% | 17% | 0% | 43% | 29% | 3% | 5% | 25% | 28% | 41% | 7% |
| COc1ccc(Nc2nccc(N3CCC(NC(=O)C(C)c4ccc(Cl)cc4)CC3)n2)cc1 (stereo not shown) [GSK1379812] | 0% | 53% | 0% | 0% | 0% | 0% | 0% | 0% | 0% | 0% | 1% | 0% | 0% | 31% | 0% | 0% | 0% | 47% | 19% | 10% |
| Fc1ccc(-c2nn3cccc(F)c3c2-c2ccncc2)cc1 [GW475620] | 0% | 14% | 14% | 5% | 22% | 9% | 0% | 12% | 0% | 12% | 1% | 15% | 22% | 0% | 5% | 5% | 20% | 5% | 9% | 28% |
| Nc1ncnc2occ(-c3ccc4c(c3)CCN4C(=O)Cc3cc(F)ccc3F)c12 [GSK2645446] | 0% | 4% | 0% | 0% | 2% | 3% | 0% | 0% | 0% | 0% | 0% | 0% | 0% | 0% | 13% | 1% | 14% | 38% | 60% | 0% |
| CNCc1ccc2nc(NC(=O)c3ccc(C(C)(C)C)cc3)cn2c1 | 0% | 0% | 0% | 8% | 0% | 24% | 0% | 20% | 15% | 58% | 6% | 2% | 74% | 0% | 0% | 0% | 0% | 30% | 13% | 2% |
| COc1cc2ncnc(Nc3cccc(Br)c3)c2cc1OC.Cl [GI230329] | 0% | 16% | 0% | 4% | – | 23% | 3% | 9% | 0% | 17% | 0% | 41% | 24% | 2% | 6% | 0% | 0% | 41% | 16% | 56% |
